Cruzain inh noDet = inhibitors of Trypanosoma cruzi cruzain without detergent | Potency, µM, for the others: max response, negative = inhibition, actives largely listed as inhibitors | 2.3% of 200,000 active | AID 1476 | purified cruzain, Z-FR-AMC fluorescence, no detergent;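 also: plate controls were enzyme without inhibitor for no effect and buffer without enzyme for full effect; nearly all actives have a fitted effect of over 40% in size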
Target sequence (P25779 123-467 limits assumed): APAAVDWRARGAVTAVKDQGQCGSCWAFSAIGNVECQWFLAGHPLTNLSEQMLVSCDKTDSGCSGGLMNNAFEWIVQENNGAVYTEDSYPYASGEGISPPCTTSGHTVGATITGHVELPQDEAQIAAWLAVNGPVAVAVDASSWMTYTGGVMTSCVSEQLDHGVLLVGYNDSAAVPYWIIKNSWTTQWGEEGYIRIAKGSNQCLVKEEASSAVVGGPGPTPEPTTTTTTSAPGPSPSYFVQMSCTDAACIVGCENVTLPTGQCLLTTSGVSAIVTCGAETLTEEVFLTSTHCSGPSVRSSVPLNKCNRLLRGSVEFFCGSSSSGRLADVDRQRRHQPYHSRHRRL
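Purified cruzain at 1.5 nM, pre-incubated 15 min with compound at room temperature in 100 mM sodium acetate pH 5.5, 5 mM DTT, 0.00005% Triton X-100. Reaction started with 2 uM Z-FR-AMC; AMC fluorescence increase over 60 s gives rate.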
Cruzain inh Det = inhibitors of Trypanosoma cruzi cruzain with detergent. purified cruzain, Z-FR-AMC fluorescence, 0.01% Triton. 0.43% of 200,000 active. AID 1478. P25779. Potency, µM, for the others: max response, negative = inhibition, most hits filed as inhibitors;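 also: plate controls were neutral wells for no effect and buffer without enzyme for full effect; nearly all actives have a fitted effect of over 40% in size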
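Purified cruzain (1.5 nM final) was preincubated with compounds for 15 min at room temperature in 100 mM sodium acetate pH 5.5, 5 mM DTT, 0.01% Triton X-100. Reaction started with 2 uM Z-FR-AMC; AMC fluorescence change over 60 s gave activity.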
Papain counter = blocks papain protease activity, flagging nonselective cruzain hits; AID 2161; Potency, µM, inactives show max response, negative = inhibition, actives largely listed as inhibitors; shares compounds with Cruzain inh Det; 41% of 410 active; purified papain, Z-FR-AMC fluorescence cleavage;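 also: 0% = no-compound wells and -100% = no-enzyme wells; nearly all actives have a fitted effect of over 35% in size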
Target sequence (P00784 whole entry, looked up): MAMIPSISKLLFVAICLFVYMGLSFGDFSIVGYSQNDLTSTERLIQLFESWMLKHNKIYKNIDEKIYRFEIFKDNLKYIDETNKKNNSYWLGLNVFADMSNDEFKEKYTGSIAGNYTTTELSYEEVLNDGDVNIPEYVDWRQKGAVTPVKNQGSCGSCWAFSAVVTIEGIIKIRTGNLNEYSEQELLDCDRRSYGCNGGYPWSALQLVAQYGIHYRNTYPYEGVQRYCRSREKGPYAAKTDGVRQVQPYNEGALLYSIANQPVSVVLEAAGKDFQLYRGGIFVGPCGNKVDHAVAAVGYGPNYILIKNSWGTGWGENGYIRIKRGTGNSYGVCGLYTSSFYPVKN
* = called active by the depositor; ? = inconclusive; . = no result given. This is a sample that favours compounds with a hit; in the whole collection about 2.5% have one here. Calls follow the shape of the dose curve; as a rule, active = well fitted curve in the direction sought with a large enough effect; inconclusive = small, poorly fitted or top-dose-only effect, or another doubt; inactive = no such curve, though single readings can be large; an effect the other way counts as inactive or inconclusive. Potency is read from the fitted curve at half-maximal effect.

SMILES	Cruzain inh noDet	Cruzain inh Det	Papain counter
COc1ccc(C(=O)N2c3ccccc3C=CC2C#N)cc1 (stereo unspecified)	-1.5%	-14.3%	.
CC(C)(C)c1ccc(-c2nc(SCC(=O)Nc3ccc(Cl)cc3)[nH]c(=O)c2C#N)cc1	-7.1%	15.8µM*	10µM*
Cc1c(C)n(Cc2ccccc2)c2ccc(C(=O)N3CCN(c4ccccc4)CC3)cc12	?	-1.7%	.
CCN(C(=O)c1cn(CC(C)C)c(=O)c2cc(OC)c(OC)cc12)c1cc(OC)ccc1OC	21.8%	-2.5%	.
COc1ccccc1NS(=O)(=O)c1ccc(N/N=C(\C)C(C)C)c([N+](=O)[O-])c1	-2.5%	-4.6%	.
COc1ccc(CNC(=O)c2cccn2-c2nnc(N3CCCC3)s2)c(OC)c1	7.4%	1.8%	.
Nc1ccc2c(c1)C(=O)c1ccccc1C2=O	-18.7%	1.0%	.
CC1CCN(c2oc(-c3cccc4ccccc34)nc2C#N)CC1	?	31.6µM*	39.8µM*
O=C(O)c1cc(NS(=O)(=O)c2ccc(N3CCOCC3)c([N+](=O)[O-])c2)cc(C(=O)O)c1	-5.9%	-3.6%	.
CN1N/C(=C\c2ccccc2)N=C2C(=O)N(C)C(=O)N=C21	.	.	-9.8%
CNc1oc(Cc2ccccc2)nc1S(=O)(=O)c1ccc(Cl)cc1	10µM*	10µM*	-11.6%
COc1ccc(Cn2c(=O)c3oc4ccccc4c3n(CC(=O)Nc3c(C)cccc3C)c2=O)cc1	-6.6%	-0.1%	.
OCC1OC([S-])[C@H](O)C(O)C1O.[Au+] (stereo partly specified)	12.1%	3.8%	.
CC(=O)c1cccc(NC(=O)c2ccc3nc(C(C)C)oc3c2)c1	-3.0%	-4.3%	.
CCCCNc1nc(C)nc2c1nc(-c1ccccc1)n2CCCN1CCCCC1C (stereo unspecified)	-6.1%	-1.1%	.
Cc1cc(C(=O)Cn2nnc(-c3ccc(Cl)cc3)n2)c(C)n1-c1ccccc1	?	-2.7%	.
CC(C)C[C@H](N)c1nnc(S(=O)(=O)Cc2cccc(F)c2)o1	12.6µM*	11.2µM*	6.3%
O=C(CSc1ncc2c(n1)-c1ccccc1N(Cc1ccc(F)cc1)S2(=O)=O)c1ccc(Br)cc1	?	-2.8%	.
OCCN(CCO)c1ccc(C(c2ccccc2Cl)c2ccc(N(CCO)CCO)cc2Cl)c(Cl)c1	?	-8.9%	-5.4%
COC(=O)Sc1nc(N2CCOCC2)c2c(c1C#N)CC(C)(C)OC2	15.8µM*	10µM*	15.8µM*
CCN(CC)c1ccccc1	-5.6%	-0.9%	.
COc1ccc(-c2cc(C(=O)Nc3c(C)nn(Cc4ccc(F)cc4)c3C)no2)cc1OC	?	-8.2%	.
Cc1cc(C)n(Cc2ccc(Cl)cc2Cl)c(=O)c1S(=O)(=O)c1ccccc1	-14.4%	-8.8%	.
Cc1nn(-c2ccccc2)c2nc(C3CC3)cc(C(=O)Nc3cccc(F)c3)c12	?	-13.9%	.
CCc1nc2ccccc2n1CCCCOc1ccccc1C	11.9%	-7.2%	.
SMILES	Cruzain inh noDet	Cruzain inh Det	Papain counter
CCC(C)[C@@H](N)C(=O)N/N=C/c1ccc2ncccc2c1 (stereo partly specified)	10µM*	10µM*	6.3%
Cc1ccccc1NC(=O)CSc1nnc(-c2ccco2)c(-c2ccco2)n1	3.16µM*	25.1µM*	14.1µM*
CCn1cnc2c(Nc3cc(F)cc(F)c3)nc(C#N)nc21	.	.	0.3µM*
COc1cccc(CNC(=O)CN2C(=O)N(c3ccc(C)cc3C)S(=O)(=O)c3ccccc32)c1OC	?	-2.5%	.
Cc1ccc(S(=O)(=O)CCC(=O)OCC(=O)Nc2ncc(Cl)cc2Cl)cc1	-15.4%	-18.0%	.
COc1ccccc1N1CCN(C(CNC(=O)C(=O)NCCc2ccccc2)c2cccnc2)CC1 (stereo unspecified)	?	-5.5%	.
N#Cc1nc(-c2cccc3ccccc23)oc1N1CCCCC1	?	-3.4%	.
Cc1ccc(S(=O)(=O)NCC(=O)OCC(=O)Nc2ncc(Cl)cc2Cl)cc1	25.1µM*	20µM*	-29.9%
COc1ccc(N=Cc2nc(-c3ccccc3)oc2OC(=O)c2ccccc2)cc1	15.8µM*	10µM*	-24.2%
CC1(C)Cc2c(C#N)c(SCC(=O)c3ccccc3)nc(N3CCOCC3)c2CO1	?	-7.9%	.
Cc1cc(C)n(-c2nc(C)nc(NCc3ccccc3)n2)n1	-4.3%	4.1%	.
Cc1ccc(Cc2cnc(N3C(=N)SC(c4ccccc4)C3=O)s2)cc1 (stereo unspecified)	?	-0.1%	.
CCOC(=O)CNC(=O)C1CCCCC1	.	.	-17.6%
COc1ccc2c(c1)Cc1sc(NC(=O)c3cccc(Br)c3)nc1-2	?	-2.3%	.
Cc1c(C(=O)O)nc(/C=C\C(=O)O)[nH]c1=O	-0.7%	-1.8%	.
O=C(Nc1nc(-c2ccccc2)c(-c2ccccc2)s1)c1ccc(S(=O)(=O)N(CCCl)CCCl)cc1	3.98µM*	-2.4%	16.7%
COc1ccc(OC)c2sc(N3CCN(C(=O)c4ccc5c(c4)CCCC5)CC3)nc12	-26.8%	-20.6%	.
COc1ccc2nc(SCC(N)=O)[nH]c2c1	-7.9%	1.2%	.
CCOc1ccc(CN2C(=O)c3ccccc3Sc3ccc(C(=O)NCc4ccc5c(c4)OCO5)cc32)cc1	10µM*	-2.3%	1.1%
COc1cccc(Nc2ncc3ncc(=O)n(Cc4cccs4)c3n2)c1	1.5%	-1.9%	.
C=CC(C)(C)c1[nH]c2ccccc2c1C1=C(O)C(=O)C(c2c[nH]c3c(CC=C(C)C)cccc23)=C(O)C1=O	?	31.6µM*	4.47µM*
CCn1cnc2c(Nc3cccc(Cl)c3)nc(N[C@@H]3CCCC[C@@H]3N)nc21	8.6%	-4.1%	.
O=C(NCCc1nc2ccccc2n1CCCOc1ccc2ccccc2c1)C1CCCCC1	.	.	10µM*
CSc1nc(N2CCN(CCO)CC2)c2sc3nc(-c4ccco4)c4c(c3c2n1)CCC4	-1.2%	-16.1%	.
O=C(Nc1nc2ccccc2n1CCN1CCCCC1)C1CCCCC1	-5.2%	0.7%	.
SMILES	Cruzain inh noDet	Cruzain inh Det	Papain counter
CC1CCN(C(=O)Cn2cc(SCC(=O)NCc3ccccc3Cl)c3ccccc32)CC1	2.6%	-1.3%	.
COc1ccc(-n2c(-c3ccccc3F)nc3c(cnn3-c3ccc(C)cc3)c2=O)cc1	-18.3%	-15.2%	.
O=C(CSc1nnc(-c2ccco2)c(-c2ccco2)n1)Nc1ccccc1	20µM*	22.4µM*	25.1µM*
C#C[C@]1(OC(C)=O)CC[C@H]2[C@@H]3CCC4=CC(=O)CC[C@@H]4[C@H]3CC[C@@]21C	6.3%	-0.9%	.
Cc1ccccc1OCCn1c(CCNC(=O)C(C)C)nc2ccccc21	1.4%	-4.1%	.
Cc1ccc(C)c(CN2C(=O)c3ccccc3S(=O)(=O)c3ccc(C(=O)N(C)C4CCCCC4)cc32)c1	-18.6%	-2.0%	.
CN(C)CCNc1ccccn1	3.4%	2.3%	.
CCN(C(=O)CSc1ncc(S(=O)(=O)c2ccc(C)c(Cl)c2)c(=O)[nH]1)c1cccc(C)c1	?	-17.4%	.
COc1cc(NC(=O)c2ccc(NC(=O)N3CCSc4ncccc43)cc2)cc(OC)c1	-0.5%	-9.0%	.
O=C(COC(=O)CNC(=O)C1CCCCC1)NC1CC1	.	.	25.1µM*
O=C(NCCc1nc2ccccc2n1CCOc1ccc2ccccc2c1)C1CCCCC1	.	.	-4.7%
COc1ccc2[nH]c(=O)c(NC(N)=S)nc2c1	1.26µM*	2.24µM*	-8.6%
O=C(O)c1ccncc1.O=C(O)c1ccncc1.[NH2-].[NH2-].[Pt]	4.1%	3.8%	.
Nc1ccc2c(c1)C(=O)C(=O)c1ccccc1-2	?	22.4µM*	15.8µM*
COc1cc([C@H]2c3cc4c(cc3[C@@H](O[C@H]3O[C@H]5CO[C@@H](C)O[C@H]5[C@@H](O)[C@@H]3O)[C@@H]3COC(=O)[C@H]23)OCO4)cc(OC)c1O	-7.5%	0.8%	.
